Data taken from PubChem BioAssay (Tox21).
Records with an inconclusive call do not appear. Calls of active or inactive are those of the source. Unless noted, the call rests on the fitted dose curve; in most records, active means well fitted curve in the direction sought with a large enough effect in the repeat runs; inconclusive means weak or mixed curves; inactive means no such curve, though single readings can be large; an effect the other way counts as inactive or inconclusive.

Legend:
[1] = A CellTox Green Cytotoxicity Assay to monitor cytotoxicity in HepG2 cells - 16 hour (AID 1224876); further: nearly all actives have a fitted effect of over 45% in size
Summary of the method: (§1)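 Cells and non-lytic dye reagent are dispensed together (600 HepG2 cells/well) and incubated 5 h before DMSO compound transfer. Kinetic fluorescence is then recorded in the same wells during 40 h at 37 C.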

[2] = qHTS RealTime-Glo MT Cell Viability Assay in HepG2 cells - 32 hour (AID 1224877); further: nearly all actives have a fitted effect of over 55% in size
Summary of the method: (§2)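 Compound treatment began 5 h after plating HepG2 cells (600/well) with NanoLuc luciferase and prosubstrate. Plates stayed at 37 C for 40 h; luminescence was captured at six time points, 0 h through 40 h.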

[3] = A CellTox Green Cytotoxicity Assay to monitor cytotoxicity in HepG2 cells - 24 hour (AID 1224878); further: nearly all actives have a fitted effect of over 45% in size
Summary of the method: as §1

[4] = A CellTox Green Cytotoxicity Assay to monitor cytotoxicity in HepG2 cells - 40 hour (AID 1224879); further: nearly all actives have a fitted effect of over 40% in size
Summary of the method: as §1

[5] = qHTS RealTime-Glo MT Cell Viability Assay in HEK293 cells - 0 hour (AID 1224880); further: top concentration of the series differs between compounds; nearly all actives have a fitted effect of over 45% in size
Summary of the method: (§3)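 Real-time viability in HEK293: signal arises when living cells convert a prosubstrate for NanoLuc in the medium, so luminescence tracks viable cell number. Compound (23 nL, DMSO) added 5 h post-seeding; kinetic reads at 0–40 h, 37 C.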

[6] = A CellTox Green Cytotoxicity Assay to monitor cytotoxicity in HEK293 cells - 32 hour (AID 1224881); further: nearly all actives have a fitted effect of over 40% in size
Summary of the method: (§4)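 Cells (HEK293, 600/well) and dye reagent are dispensed together. After 5 h at 37 C, 23 nL compound is pinned in. Plates stay at 37 C for 40 h with fluorescence read at 0h, 8h, 16h, 24h, 32h and 40h.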

[7] = A CellTox Green Cytotoxicity Assay to monitor cytotoxicity in HepG2 cells - 0 hour (AID 1224882); further: nearly all actives have a fitted effect of over 35% in size
Summary of the method: as §1

[8] = A CellTox Green Cytotoxicity Assay to monitor cytotoxicity in HepG2 cells - 32 hour (AID 1224883); further: nearly all actives have a fitted effect of over 50% in size
Summary of the method: as §1

[9] = A CellTox Green Cytotoxicity Assay to monitor cytotoxicity in HEK293 cells - 8 hour (AID 1224884); further: nearly all actives have a fitted effect of over 35% in size
Summary of the method: as §4

[10] = qHTS RealTime-Glo MT Cell Viability Assay in HepG2 cells - 16 hour (AID 1224885); further: nearly all actives have a fitted effect of over 50% in size
Summary of the method: as §2

[11] = qHTS RealTime-Glo MT Cell Viability Assay in HEK293 cells - 24 hour (AID 1224886); further: top concentration of the series differs between compounds; nearly all actives have a fitted effect of over 50% in size
Summary of the method: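 Quantitative high-throughput screen of the Tox21 10K library in HEK293: cells and RealTime-Glo reagents plated together, compound added at 5 h, luminescence monitored through 40 h at 37 C.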

[12] = qHTS RealTime-Glo MT Cell Viability Assay in HEK293 cells - 8 hour (AID 1224887); further: top concentration of the series differs between compounds; nearly all actives have a fitted effect of over 50% in size
Summary of the method: as §3

[13] = A CellTox Green Cytotoxicity Assay to monitor cytotoxicity in HEK293 cells - 16 hour (AID 1224888); further: nearly all actives have a fitted effect of over 35% in size
Summary of the method: as §4

[14] = qHTS RealTime-Glo MT Cell Viability Assay in HepG2 cells - 0 hour (AID 1224889); further: nearly all actives have a fitted effect of over 50% in size
Summary of the method: as §2

[15] = A CellTox Green Cytotoxicity Assay to monitor cytotoxicity in HepG2 cells - 8 hour (AID 1224890); further: nearly all actives have a fitted effect of over 45% in size
Summary of the method: as §1

[16] = qHTS assay to identify small molecule antagonists of the estrogen receptor alpha (ER-alpha) signaling pathway using the BG1 cell line in the presence of 0.1 nM 17-beta-estradiol - cell viability counter screen (AID 1259241); further: nearly all actives have a fitted effect of over 40% in size
Summary of the method: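 The cell line endogenously expresses full-length ER-alpha and carries four EREs driving luciferase. Cells are cultured 5 days hormone-free, treated 22 hr with compounds and 0.1 nM estradiol, then viability is read by fluorescence.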

[17] = qHTS assay to identify small molecule antagonists of the androgen receptor (AR) signaling pathway using the MDA cell line in the presence of 0.5 nM R1881 - cell viability counter screen (AID 1259242); further: nearly all actives have a fitted effect of over 45% in size
Summary of the method: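 Steps: plate MDA-kb2 cells, rest 5 hr at 37C without CO2; pin in compounds in DMSO; add R1881 to 0.5 nM final; incubate 16 hr; add CellTiter-Fluor, 30 min; read fluorescence.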

[18] = target: Estrogen receptor (Homo sapiens) (UniProt P03372); assay: qHTS assay to identify small molecule antagonists of the estrogen receptor alpha (ER-alpha) signaling pathway using the BG1 cell line in the presence of 0.1 nM 17-beta-estradiol (AID 1259244); further: nearly all actives have a fitted effect of over 50% in size
Estrogen receptor (Homo sapiens), sequence (P03372 whole entry, looked up): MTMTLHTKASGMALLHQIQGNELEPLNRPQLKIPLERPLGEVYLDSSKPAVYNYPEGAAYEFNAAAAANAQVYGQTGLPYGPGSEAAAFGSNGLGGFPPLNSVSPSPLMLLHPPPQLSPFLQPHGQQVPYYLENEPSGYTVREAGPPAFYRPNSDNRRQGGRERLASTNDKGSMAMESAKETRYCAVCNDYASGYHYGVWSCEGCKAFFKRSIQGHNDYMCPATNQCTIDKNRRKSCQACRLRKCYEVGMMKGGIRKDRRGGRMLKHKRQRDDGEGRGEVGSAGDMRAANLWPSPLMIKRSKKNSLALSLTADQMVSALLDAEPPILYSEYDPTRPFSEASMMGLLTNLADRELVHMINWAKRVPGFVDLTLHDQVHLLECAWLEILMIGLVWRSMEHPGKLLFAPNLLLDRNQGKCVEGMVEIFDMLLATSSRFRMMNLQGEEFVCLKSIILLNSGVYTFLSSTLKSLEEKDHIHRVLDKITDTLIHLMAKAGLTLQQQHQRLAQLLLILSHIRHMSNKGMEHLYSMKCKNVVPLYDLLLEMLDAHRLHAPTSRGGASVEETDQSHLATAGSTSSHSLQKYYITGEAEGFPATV
Summary of the method: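 Antagonist mode: compounds in DMSO are pinned onto VM7Luc4E2 reporter cells, 0.1 nM final 17beta-estradiol is added, and after 22 h at 37C luciferase luminescence is measured with ONE-Glo.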

[19] = target: Androgen receptor (Homo sapiens) (UniProt P10275); assay: qHTS assay to identify small molecule antagonists of the androgen receptor (AR) signaling pathway using the MDA cell line in the presence of 0.5 nM R1881 (AID 1259243); further: nearly all actives have a fitted effect of over 50% in size
Androgen receptor (Homo sapiens), sequence (P10275 whole entry, looked up): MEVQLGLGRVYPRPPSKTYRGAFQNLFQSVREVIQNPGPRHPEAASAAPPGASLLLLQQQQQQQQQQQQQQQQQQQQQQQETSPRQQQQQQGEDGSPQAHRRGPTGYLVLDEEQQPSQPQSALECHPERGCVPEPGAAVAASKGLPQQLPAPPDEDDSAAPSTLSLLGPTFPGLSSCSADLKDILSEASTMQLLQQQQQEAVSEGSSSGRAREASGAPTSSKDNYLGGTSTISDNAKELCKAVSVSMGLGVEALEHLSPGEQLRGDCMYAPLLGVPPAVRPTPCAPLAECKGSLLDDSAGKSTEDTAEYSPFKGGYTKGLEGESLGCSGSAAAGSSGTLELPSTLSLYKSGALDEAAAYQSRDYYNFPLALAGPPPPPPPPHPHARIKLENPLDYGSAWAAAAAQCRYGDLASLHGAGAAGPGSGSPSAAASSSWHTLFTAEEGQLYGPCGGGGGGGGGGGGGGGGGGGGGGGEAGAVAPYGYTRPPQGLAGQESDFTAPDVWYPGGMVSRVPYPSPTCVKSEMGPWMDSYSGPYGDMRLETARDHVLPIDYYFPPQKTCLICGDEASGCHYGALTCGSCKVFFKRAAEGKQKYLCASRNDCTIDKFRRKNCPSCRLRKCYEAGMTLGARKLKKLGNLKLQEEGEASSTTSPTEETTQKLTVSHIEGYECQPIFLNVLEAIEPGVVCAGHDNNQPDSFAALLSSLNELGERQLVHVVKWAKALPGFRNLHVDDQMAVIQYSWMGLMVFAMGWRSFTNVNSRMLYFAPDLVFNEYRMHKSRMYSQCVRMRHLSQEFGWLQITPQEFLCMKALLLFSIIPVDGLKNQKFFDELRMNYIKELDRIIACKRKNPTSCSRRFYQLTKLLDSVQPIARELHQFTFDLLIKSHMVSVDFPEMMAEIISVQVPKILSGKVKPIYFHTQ
Summary of the method: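 Stably transfected MDA-kb2 cells express luciferase from an MMTV promoter bearing both AR and GR response elements. Compounds plus 0.5 nM R1881 (final) were incubated 16 hr at 37C without CO2, then luminescence measured.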

[20] = qHTS assay to identify small molecule phospholipidosis (PLD) inducers (AID 1259344; active means well fitted curve in the direction sought with a large enough effect; an effect the other way counts as inactive or inconclusive)
Summary of the method: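 After 4 h attachment on collagen I, HepG2 cells were dosed with compound alongside LipidTOX Red, kept 24 h at 37 C, fixed, and imaged for lamellar phospholipid pits.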
On the % scale 0 is the no-effect control and ±100 the full control effect.

OC1OCCOC1O (centres undefined)
inactive: Potency [1] | outcome [2] | Potency [3] | Potency [4] | Potency [5] | Potency [6] | Potency [7] | Potency [8] | Potency [9] | outcome [10] | Potency [11] | Potency [12] | Potency [13] | Potency [14] | Potency [15] | outcome [16] | outcome [17]

CC(C)Nc1ccccc1
inactive: Potency [1] | outcome [2] | Potency [3] | Potency [4] | Potency [5] | Potency [6] | Potency [7] | Potency [8] | Potency [9] | outcome [10] | Potency [11] | Potency [12] | Potency [13] | Potency [14] | Potency [15] | outcome [16] | outcome [17] | outcome [18]

CN(C)CCN(C)CCO
inactive: Potency [1] | outcome [2] | Potency [3] | Potency [4] | Potency [5] | Potency [6] | Potency [7] | Potency [8] | Potency [9] | outcome [10] | Potency [11] | Potency [12] | Potency [13] | Potency [14] | Potency [15] | outcome [16] | outcome [17] | outcome [18]

CCOc1ccccc1OCC1CNCCO1 (centres undefined)
inactive: Potency [1] | outcome [2] | Potency [3] | Potency [4] | Potency [5] | Potency [6] | Potency [7] | Potency [8] | Potency [9] | outcome [10] | Potency [11] | Potency [12] | Potency [13] | Potency [14] | Potency [15] | outcome [16] | outcome [17] | Potency [19]

Cc1ncc([N+](=O)[O-])n1CC(C)O (centres undefined)
inactive: Potency [1] | outcome [2] | Potency [3] | Potency [4] | Potency [5] | Potency [6] | Potency [7] | Potency [8] | Potency [9] | outcome [10] | Potency [11] | Potency [12] | Potency [13] | Potency [14] | Potency [15] | outcome [16] | outcome [17] | outcome [18] | outcome [20]

C[Si]1(C)O[Si](C)(C)O[Si](C)(C)O[Si](C)(C)O[Si](C)(C)O1
inactive: Potency [1] | outcome [2] | Potency [3] | Potency [4] | Potency [5] | Potency [6] | Potency [7] | Potency [8] | Potency [9] | outcome [10] | Potency [11] | Potency [12] | Potency [13] | Potency [14] | Potency [15] | outcome [16] | outcome [17] | outcome [18]

C#CCN[C@@H]1CCc2ccccc21
inactive: Potency [1] | outcome [2] | Potency [3] | Potency [4] | Potency [5] | Potency [6] | Potency [7] | Potency [8] | Potency [9] | outcome [10] | Potency [11] | Potency [12] | Potency [13] | Potency [14] | Potency [15] | outcome [16] | outcome [17] | Potency [19] | outcome [20]

CCCCCCCCCCCCCCCCCCOCCO
inactive: cytotoxicity increase [1] 0.179% [at 15.8 µM] | activity change, negative = cytotoxic [2] -5.24% [at 15.8 µM] | cytotoxicity [3] 0.951% [at 15.8 µM] | cytotoxicity increase [4] 2.96% [at 15.8 µM] | activity change, negative = cytotoxicity [5] 18.7% [at 15.8 µM] | cytotoxicity increase [6] 8.15% [at 15.8 µM] | cytotoxicity [7] -0.0743% [at 15.8 µM] | cytotoxicity increase [8] 1.19% [at 15.8 µM] | cytotoxicity increase [9] -0.0989% [at 15.8 µM] | activity change, negative = cytotoxic [10] 1.39% [at 15.8 µM] | activity change, negative = cytotoxicity [11] -7.08% [at 15.8 µM] | activity change, negative = cytotoxicity [12] 1.44% [at 15.8 µM] | activity change [13] 5.03% [at 15.8 µM, hits give high values] | activity change, negative = cytotoxicity [14] 2.77% [at 15.8 µM] | cytotoxicity increase [15] -4.91% [at 15.8 µM] | activity change, negative = cytotoxicity [16] 4.04% [at 19 µM] | viability change, negative = cytotoxic [17] -0.694% [at 19 µM]

CC1(C)O[C@H]2CC(=O)OC[C@]23[C@H]2CC[C@@]4(C)[C@H](c5ccoc5)OC(=O)[C@H]5O[C@]54[C@]2(C)C(=O)C[C@@H]13
inactive: Potency [1] | outcome [2] | Potency [3] | Potency [4] | Potency [5] | Potency [6] | Potency [7] | Potency [8] | Potency [9] | outcome [10] | Potency [11] | Potency [12] | Potency [13] | Potency [14] | Potency [15] | outcome [16] | outcome [17] | outcome [20]

CCN1CCCC1CN (centres undefined)
inactive: Potency [1] | outcome [2] | Potency [3] | Potency [4] | Potency [5] | Potency [6] | Potency [7] | Potency [8] | Potency [9] | outcome [10] | Potency [11] | Potency [12] | Potency [13] | Potency [14] | Potency [15] | outcome [16] | outcome [17] | outcome [18]

CC(=O)OC(C)=O
inactive: Potency [1] | outcome [2] | Potency [3] | Potency [4] | Potency [5] | Potency [6] | Potency [7] | Potency [8] | Potency [9] | outcome [10] | Potency [11] | Potency [12] | Potency [13] | Potency [14] | Potency [15] | outcome [16] | outcome [17]

Cn1nnc2c(C(N)=O)ncn2c1=O
inactive: Potency [1] | outcome [2] | Potency [3] | Potency [4] | Potency [5] | Potency [6] | Potency [7] | Potency [8] | Potency [9] | outcome [10] | Potency [11] | Potency [12] | Potency [13] | Potency [14] | Potency [15] | outcome [16] | outcome [17] | outcome [18] | outcome [20]

CC1=C(C(=O)O)N2C(=O)[C@@H](NC(=O)[C@H](N)C3=CCC=CC3)[C@H]2SC1
inactive: Potency [1] | outcome [2] | Potency [3] | Potency [4] | Potency [5] | Potency [6] | Potency [7] | Potency [8] | Potency [9] | outcome [10] | Potency [11] | Potency [12] | Potency [13] | Potency [14] | Potency [15] | outcome [16] | outcome [17] | outcome [18] | PLD induction [20] 0.229% [at 7.66 µM]

COC(=O)CCCCC(CCSS/C(CCO)=C(\C)N(C=O)Cc1cnc(C)nc1N)SC(C)=O (centres undefined)
inactive: Potency [1] | outcome [2] | Potency [3] | Potency [4] | Potency [5] | Potency [6] | Potency [7] | Potency [8] | Potency [9] | outcome [10] | Potency [11] | Potency [12] | Potency [13] | Potency [14] | Potency [15] | outcome [16] | outcome [17] | Potency [19] | outcome [18]
